40 compounds from PubChem BioAssay can be followed below.

Unmarked numbers belong to inactive results.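 How the source made its calls: active means viability increase at or above a cutoff of the median across tested compounds plus 3 SD (cut at about 8.5% in these data, passing the limit was not always enough); inconclusive means some gains above the cutoff, reason not given; inactive means the rest.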

The nature of the experiment: viability gain of MRP-1-high H69AR cells under doxorubicin, pilot screen, MRP-1 activator project, CellTiter-Glo, duplicate (AID 807).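 Further: compound pretreatment 18-22 h then 72 h combined with doxorubicin; 0% = doxorubicin alone and 100% = vehicle without doxorubicin.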 Conditions: H69AR viability with doxorubicin, CellTiter-Glo luminescence; at 10 µM; hits give high values.
For the compound `Cn1c2ccc(CC(=O)O)cc2c2cc(CC(=O)O)ccc21`, the viability increase is -3.54%.
With `CS(=O)(=O)N1CCN(c2nc(-c3ccccc3)cs2)CC1`, the viability increase is 0.2%.
The figure for `CCOc1cc(CN2CCSCC2)ccc1O` is 0.51%; for `Cc1cc(C)cc(OCC(O)CN2C(=O)NC(C)(C)C2=O)c1` (stereo not given) it is 0.13%; for `O=C(NC1CCCCCCC1)c1ccc(CNc2c(N3CCOCC3)c(=O)c2=O)cc1` it is 0.25%.
In the case of `COC(=O)C1=C(O)CSC1=Nc1cccc(C(F)(F)F)c1` it was -0.93%; in that of `COc1cccc(C2c3c(oc4cc(C)c(C)cc4c3=O)C(=O)N2CCCN(C)C)c1` (stereo not given), -3.94%; in that of `CCOC(=O)c1ccc(NC(=O)NCCN2CCCCC2)cc1`, -0.32%.
In the case of `COc1ccc(-c2nnc3ccc(SCC(=O)N4CCCC4)nn23)cc1`, the viability increase was -4.23%.
The figure for `CC(=O)c1cc(F)c(N2CCN(CCC#N)CC2)cc1C` is -0.38%; for `COc1ccc(-n2c(Cn3c(=O)sc4ccccc43)nnc2SCC(=O)N2CCOCC2)cc1` it is 0.3%; for `CCOC(=O)c1c(NC(=O)c2cc(C3CC3)on2)sc2c1CCCC2` it is -1.3%.
In the case of `CCOc1ccccc1C(=O)Nc1nnc(C(C)C)s1` it was -4.41%; in that of `COc1ccccc1N1CCN(C(=O)CCCC2=NS(=O)(=O)c3ccccc3N2)CC1`, -4.95%.
For `O=C(O)CC1C(=O)NCCN1Cc1ccc(F)c(F)c1` (stereo not given), the viability increase was -1.31%.
The figure for `CCc1ccccc1S(=O)(=O)Cc1ccc(C(=O)NC(C)C)o1` is -1.52%; for `Cc1cc(Nc2ccc(Br)c(C)c2)n2nc(C)nc2n1` it is -6.94%; for `O=C(O)CCc1ccc(-c2cccs2)n1NC(=O)c1ccc(Cl)cc1` it is -3.75%.
Consider `CCC(=O)N1CC2(C)CN(C(=O)CC)CC(C)(C1)C2`, for which the viability increase was -0.75%.
In the case of `O=C(Cc1cc(=O)[nH]c(=O)[nH]1)N1CCN(C(=O)c2ccco2)CC1`, the viability increase was -2.96%.
For `CCCCc1ccc(Nc2ncnc3nc[nH]c23)cc1`, the viability increase was 2.8%.
With `O=C1c2ccccc2C(O)N1c1ccc(Cl)cc1` (stereo not given), the viability increase is -0.07%.
In the case of `CN(C)c1ccc(C2N3CC4(C)CN2CC(C)(C3)C4O)cc1` (stereo not given), the viability increase was 0.46%.
`COc1cc2c(c(O)c1OC)C(=O)C(OC)CCC2` (stereo not given): the viability increase was -0.47%.
In the case of `CCCC(=O)NCCCc1nc2ccccc2[nH]1` it was 1.33%; in that of `COc1cc(OC)cc(OCC(O)Cn2cnc3cc(C)c(C)cc32)c1` (stereo not given), -5.24%; in that of `CCCc1cc(C(=O)NCc2ccc(OC)cc2)no1`, -0.95%.
Take `O=C(NCCCN1CCCC1=O)c1ccccc1NS(=O)(=O)c1ccc(F)cc1`: the viability increase is -2.44%.
On to `CCc1nnc(NC(=O)c2ccc(S(=O)(=O)N3CCOCC3)cc2)s1`, for which the viability increase is -1.63%.
`COc1cccc(C(c2sc3ncnn3c2O)N2CCc3ccccc3C2)c1` (stereo not given): the viability increase was 2.58%.
On to `COc1cccc(-n2c(Cc3cc(=O)[nH]c(=O)[nH]3)nnc2SCC(=O)N2CCCCCC2)c1`, for which the viability increase was -0.94%.
`Cn1c(CSc2nc3ccccc3s2)n[nH]c1=S`: the viability increase is -3.16%.
The figure for `O=C(CN1CCOCC1)Nc1cc(Cl)ccc1Cl` is -2.37%; for `CC(=O)N1CCc2c(sc(NC(=O)CN3C(=O)CCC3=O)c2C(N)=O)C1` it is -1.16%; for `Cc1cc(Nc2ccc(F)cc2C)n2ncnc2n1` it is 0.05%.
In the case of `COc1ccccc1CNC(=O)CS(=O)Cc1nc(-c2ccccc2C)oc1C` (stereo not given), the viability increase was -0.18%.
The figure for `Cc1nc2sc(C(c3ccccc3)N3CCN(CCO)CC3)c(O)n2n1` (stereo not given) is -1.6%.
As to `CC1(C)Cc2c(C#N)c(NCCCO)nc(-c3ccccc3)c2CO1`, the viability increase was -4.65%.
In the case of `CN1CCc2c(sc(NC(=O)c3ccc(S(=O)(=O)N4CCOCC4)cc3)c2C(N)=O)C1` it was -0.65%; in that of `COc1ccc(C)c(S(=O)(=O)Nc2ccc(OCC(=O)O)cc2)c1`, -1.41%.
